Screening results deposited in PubChem by Broad Institute.
A selection: hits, their analogues and other compounds. The true share with any hit is near 3.3%.
SIRT5 block: sirtuin-5 (human) deacylase inhibition; Q9NXA8; Purified SirT5, succinyl-peptide AMC, trypsin-coupled fluorescence; inhibition, % at 15 µM; actives 1.1% (n = 330,000); AID 652115; in the data active = inhibition above about 15%
Target sequence (Q9NXA8 whole entry, looked up): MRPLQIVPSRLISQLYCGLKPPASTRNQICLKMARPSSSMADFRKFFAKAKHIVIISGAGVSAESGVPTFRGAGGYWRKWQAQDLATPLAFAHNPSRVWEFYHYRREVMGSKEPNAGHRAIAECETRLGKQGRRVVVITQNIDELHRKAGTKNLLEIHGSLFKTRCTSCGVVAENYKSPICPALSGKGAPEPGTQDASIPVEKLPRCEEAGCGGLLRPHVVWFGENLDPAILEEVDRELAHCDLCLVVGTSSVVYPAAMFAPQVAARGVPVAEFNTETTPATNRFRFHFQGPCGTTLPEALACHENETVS
ERAP1 HTS inh: blocks human ERAP1 aminopeptidase activity; recombinant ERAP1, Leu-AMC fluorescence, 60 min; inhibition, % at 10.7 µM; actives 0.15% (n = 340,000); AID 652197;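 active = mean replicate inhibition of at least 30%, or all replicates individually reaching that 30% level; inactive = mean below 30% and not every replicate reaching it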
GSIS activator: primary screen for activators of insulin secretion dependent on glucose, INS-1E cells, GLuc reporter luminescence. INS-1E GLuc reporter insulin secretion, 2-3 h. activation, % at 16.6 µM. actives 0.61% (n = 370,000);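 active = lowest replicate activation of at least 40%, so every replicate reaches that level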
Casp6 inh: blocks human caspase-6 cleavage activity. purified caspase-6, Z-VEID-R110 cleavage fluorescence. inhibition, % at 12.5 µM. actives 0.53% (n = 350,000). AID 686996;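 active = mean inhibition across replicates at least about 35%, with every replicate also reaching that limit, limit read from the data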
FGF22 binding: FGF22 (human) thermal shift binding | recombinant FGF22 thermal shift, SYPRO orange fluorescence; percent of sucrose octasulfate shift, DMSO zero | Q9HCT0 | activity (Tm shift, normalised), % at 9.99 µM | AID 651658 | actives 1.5% (n = 340,000);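 active = mean Tm shift, scaled 0 neutral to 100 positive control, at about 1.3% or above, every replicate too, limit read from the data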
Target sequence (Q9HCT0 whole entry, looked up): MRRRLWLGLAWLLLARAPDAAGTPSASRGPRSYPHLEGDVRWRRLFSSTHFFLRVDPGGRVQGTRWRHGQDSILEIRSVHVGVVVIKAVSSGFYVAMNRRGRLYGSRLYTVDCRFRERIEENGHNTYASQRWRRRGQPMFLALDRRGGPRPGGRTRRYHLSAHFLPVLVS
Large screens that a line does not name were inactive; ! = not confirmed by another sample.

C[C@@H]1CN([C@@H](C)CO)C(=O)c2cc(C3=CCCCC3)cnc2O[C@H]1CN(C)S(=O)(=O)c1cn(C)cn1	none
C/C(=N\NC(=O)c1ccc(CSc2nncn2C)cc1)c1ccc(Cl)cc1	none
COc1ccc(C(=O)Nc2cc(Cl)ccc2N2CCOCC2)cc1S(=O)(=O)N1CCOCC1	none
Cc1ccccc1S(=O)(=O)N1CCCCN2[C@@H](CO)[C@H](c3ccc(-c4cccc(F)c4)cc3)[C@@H]2C1	SIRT5 block 18
O=C1CNC[C@@H]2[C@@H](c3ccc(C4=CCCCC4)cc3)[C@H](CO)N12	none (no result: FGF22 binding)
CCCNC(=O)N1[C@H](C#N)[C@H](c2ccc(C3=CCCCC3)cc2)[C@@H]1CO	none
COC(=O)c1sc(N2C(=O)C(=O)/C(=C(/O)c3ccccc3)C2c2ccco2)nc1C (configuration not stated)	Casp6 inh 37
Cc1ccc(C(=O)Nc2nnc(CC(=O)N/N=C/c3ccc(O)c(O)c3)s2)cc1	none
C[C@H]1CN([C@@H](C)CO)C(=O)c2cccc(NS(C)(=O)=O)c2O[C@H]1CN(C)Cc1ccc(C(=O)O)cc1	none
Cc1nn(-c2ccc3ccccc3c2)c(=O)c2ccccc12	FGF22 binding 44
CC(C)NC(=O)N(C)C[C@H]1Oc2ccccc2C(=O)N(C)C[C@H]1C	none (no result: SIRT5 block, ERAP1 HTS inh, Casp6 inh, FGF22 binding)
Cn1c(N=Nc2ccccc2)nc2ccccc21	Casp6 inh 39 (no result: GSIS activator)
CC(C)(C)N(Cc1ccccc1)C(=O)COC(=O)c1ccc([N+](=O)[O-])o1	Casp6 inh 45 (no result: GSIS activator)
N#Cc1cnn(-c2cccc(Cl)c2)c1N	FGF22 binding 43
CCC(C)c1ccccc1OCCCN(C)Cc1ccccc1 (configuration not stated)	GSIS activator 192.1
C[C@@H]1CN([C@@H](C)CO)C(=O)c2cccc(NC(=O)c3ccc(-c4nccs4)cc3)c2O[C@@H]1CN(C)C(=O)Nc1ccc(C(F)(F)F)cc1	FGF22 binding 1.4
COc1ccc(S(=O)(=O)NNC(=O)c2ccccc2-n2cccc2)cc1	FGF22 binding 43
COc1ccc2c3c([nH]c2c1)[C@H](CO)N(C(=O)c1cccnc1)CC31CN(C(=O)NC(C)C)C1	none
CNS(=O)(=O)c1cccc(C(=O)OCC(=O)Nc2ccc(N3CCCCC3)cc2)c1	FGF22 binding 43
c1ccc(-c2nnsc2-c2ncc[nH]2)cc1	none
O=C(CSc1n[nH]c(=O)n1Cc1ccco1)Nc1ccccc1	SIRT5 block 15.1 (no result: ERAP1 HTS inh)
COc1ccc(-c2cnc3c(-c4ccc(F)cc4)cnn3c2N)cc1	none
C[C@H](CO)N1C[C@H](C)[C@@H](CN(C)C(=O)CN(C)C)Oc2ncc(-c3ccc(C#N)cc3)cc2C1=O	none
C[C@H](CO)N1C[C@H](C)[C@@H](CN(C)Cc2ccc(C(F)(F)F)cc2)Oc2ccc(NS(C)(=O)=O)cc2CC1=O	SIRT5 block 16
COCCNC(=O)c1cc2c(c(-c3cccc(-c4cccc(F)c4)c3)n1)[C@@H](CCO)N(S(=O)C(C)(C)C)C2 (some centres not stated)	none (no result: GSIS activator)
CC(=O)c1cccc(N(C(=O)c2ccco2)C(C(=O)NC2CCCC2)c2ccc(N3CCOCC3)cc2)c1 (configuration not stated)	FGF22 binding 42.9
C[C@H](CO)N1C[C@H](C)[C@H](CN(C)S(=O)(=O)c2ccccc2)OCCCC[C@H](C)Oc2ccc(NS(=O)(=O)c3cn(C)cn3)cc2C1=O	none
C[C@@H]1CN([C@@H](C)CO)S(=O)(=O)c2ccc(C#Cc3ccc(F)cc3)cc2O[C@H]1CN(C)C(=O)CN(C)C	none
COc1ccc(NC(=S)N(C)CC2COc3ccccc3O2)cc1 (configuration not stated)	none
CCOC(=O)c1cnc2c(cnn2C)c1Cl	FGF22 binding 43
COc1cc(S(=O)(=O)NC2CCCCC2)ccc1Cl	none (no result: SIRT5 block, ERAP1 HTS inh, Casp6 inh, FGF22 binding)
CO[C@@H]1CN(C)C(=O)c2cc(NS(=O)(=O)c3ccc(C)cc3)ccc2OC[C@@H](C)N(C)C[C@@H]1C	none
CC(C)NC(=O)Nc1ccc2c(c1)CC(=O)N([C@@H](C)CO)C[C@@H](C)[C@@H](CN(C)C(=O)Nc1ccc(F)cc1)O2	none
Cc1ccc(C(=O)N2CCCC2)cc1S(=O)(=O)Nc1cccc(C)c1C	SIRT5 block 26.2
Nc1ncnc2nc[nH]c12	SIRT5 block 44!
COc1cc(C2CC(=O)c3c(ccc4ccccc34)N2)ccc1O (configuration not stated)	none (no result: SIRT5 block, ERAP1 HTS inh, Casp6 inh, FGF22 binding)
O=C1CCn2c1c(O)c1ccccc1c2=O	Casp6 inh 95 (no result: GSIS activator)
COc1ccccc1-c1ccc2c(c1)O[C@@H](CN(C)Cc1ccc3c(c1)OCO3)[C@@H](C)CN([C@@H](C)CO)S2(=O)=O	SIRT5 block 21
C[C@@H]1CN([C@H](C)CO)C(=O)c2cc(C#C[C@@H](C)O)cnc2O[C@@H]1CN(C)Cc1cccc(F)c1	none
COc1cccc(NC(=O)CSc2nnc(NC(=O)c3ccco3)s2)c1	none
CCc1ccc(NC(=O)C2=CC=CN3CCS(=O)(=O)N=C23)cc1	none
Cc1ccc(NC(=O)c2noc3c2CCC3)cc1C	Casp6 inh 53.7
Cc1ccccc1-n1c(=S)[nH]c2nc3c(cc2c1=O)CCCC3	FGF22 binding 42.9
CN(C)C(=O)[C@H]1[C@H](CO)[C@H]2Cn3c(ccc(-c4ccccc4)c3=O)[C@@H]1N2CCc1ccccc1	none
CCCCN1C(=O)C(O)=C(C(C)=O)C1c1ccccc1[N+](=O)[O-] (configuration not stated)	SIRT5 block 24
O=C(NC1CCCC1)N1CC(=O)N2[C@H](CO)[C@@H](c3ccc(-c4cccc(F)c4)cc3)[C@H]2C1	none (no result: ERAP1 HTS inh, Casp6 inh, FGF22 binding)
Cc1c(N=Nc2ccc(O)cc2)c(=O)n(-c2ccccc2)n1C	none
O=C(O)C1C=Cc2ccccc2N1C(=O)c1ccccc1 (configuration not stated) (tested in a mixture with another compound)	Casp6 inh 39.4 (no result: SIRT5 block, GSIS activator)
COc1ccc(Nc2nc(NCc3ccco3)nc(N/N=C/c3ccc(O)cc3)n2)cc1	FGF22 binding 1.9
COC(=O)c1ccc(CNC(=O)/C=C/[C@H]2O[C@@H](n3cc(C)c(=O)[nH]c3=O)C[C@@H]2O)cc1	SIRT5 block 21 (no result: GSIS activator)
COC(=O)c1sccc1NC(=O)COc1ccc(Cl)cc1Cl	GSIS activator 61 (no result: SIRT5 block, ERAP1 HTS inh, Casp6 inh, FGF22 binding)
O=C(Nc1ccccc1)c1[nH]ncc1[N+](=O)[O-]	none (no result: SIRT5 block, ERAP1 HTS inh, Casp6 inh, FGF22 binding)
